# Screening results as filed in PubChem BioAssay.
# Only some compounds are listed: those with a hit (about 3.5% of all), similar ones and a draw of the others.
# TbPYK inhibitor = T. brucei pyruvate kinase inhibition. Potency, µM (highest dose often 76.8 µM), for inactives: at the top dose activity, negative = inhibition, actives largely listed as inhibitors. Q57TT1. actives 0.12% (n = 410,000). TbPYK enzyme, Kinase-Glo Plus ATP luminescence, 45 min; note: % is set by controls: 0 for no effect and ±100 for the full control effect; nearly all actives have a fitted effect of over 50% in size
#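 T. brucei PYK with substrate was exposed to pin-transferred compounds across a concentration series, then started with 130 uM ADP (final). After 45 min at room temperature, Kinase-Glo Plus luminescence was read, normalized and curve-fitted.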
# Giardia FBPA inh = blocks Giardia fructose-bisphosphate aldolase activity; A8B2U2; AID 2451; actives 0.71% (n = 290,000); purified Giardia FBPA; Potency, µM (doses to about 59.6 µM), for inactives: top-dose activity, negative = inhibition, actives largely listed as inhibitors; note: % is set by controls: 0 for no effect and ±100 for the full control effect; nearly all actives have a fitted effect of over 55% in size
#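 Giardia FBPA (40 nM reagent) was preincubated 10 min at RT with compound (up to 57.5 uM final), then substrate plus GAPDH/TPI/NAD/arsenate coupling system with diaphorase/resazurin was added; resorufin fluorescence (525/598 nm) was read after 20 min.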
# Sm TGR block = S. mansoni TGR enzyme inhibition | Q962Y6 | purified TGR, DTNB reduction, TNB absorbance 405 nm | Potency, µM (titrated, usually from 114 µM), for the others: at the highest dose activity change, negative = inhibition, hits mostly inhibitors | actives 3% (n = 360,000) | AID 485364; note: % is set by controls: 0 for no effect and ±100 for the full control effect; nearly all actives have a fitted effect of over 60% in size
#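 First, TGR (20 nM dispensed) and NADPH were mixed with compound. Second, a 15 min room-temperature incubation followed. Third, further NADPH and then DTNB were added to start the reaction. Finally, TNB absorbance was monitored kinetically.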
# LmPK inhibitor = LmPK (Leishmania mexicana) enzyme inhibition; Potency, µM (doses to about 57.5 µM), inactives show at the highest dose activity change, negative = inhibition, usual class: inhibitors; actives 0.37% (n = 290,000); purified LmPK, Kinase-Glo ATP luminescence, 1 h; note: % is set by controls: 0 for no effect and ±100 for the full control effect
# Target sequence (Q27686 whole entry, looked up): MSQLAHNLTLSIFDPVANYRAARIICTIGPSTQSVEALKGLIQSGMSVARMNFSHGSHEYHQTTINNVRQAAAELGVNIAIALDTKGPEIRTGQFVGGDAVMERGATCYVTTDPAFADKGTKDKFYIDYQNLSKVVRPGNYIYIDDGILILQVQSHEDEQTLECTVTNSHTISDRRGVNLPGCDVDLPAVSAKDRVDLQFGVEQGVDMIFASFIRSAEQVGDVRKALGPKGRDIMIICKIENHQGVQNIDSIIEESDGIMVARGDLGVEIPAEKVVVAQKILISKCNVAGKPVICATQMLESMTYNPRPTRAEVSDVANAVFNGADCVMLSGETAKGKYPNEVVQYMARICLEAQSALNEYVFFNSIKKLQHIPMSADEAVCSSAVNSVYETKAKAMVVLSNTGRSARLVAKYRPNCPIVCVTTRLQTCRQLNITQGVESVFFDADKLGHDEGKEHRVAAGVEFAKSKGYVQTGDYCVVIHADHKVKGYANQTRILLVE
#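 qHTS format; LmPK 0.1 nM; substrates PEP 0.5 mM and ADP 0.1 mM. One-hour room-temperature incubation, then coupled luciferase luminescence; 0.5 nM enzyme wells mark activation.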
# RE007 growth inh = less growth of the S. pombe RE007 Vpr strain; S. pombe RE007 Vpr strain, BacTiter-Glo ATP luminescence, 24 h; Potency, µM (highest dose often 92.2 µM), for inactives: top-dose activity change, negative = less growth, hits mostly inhibitors; actives 0.21% (n = 360,000); AID 651644; active = well fitted falling curve with a large enough effect; inconclusive = small, poorly fitted or top-dose-only effect; inactive = no such curve, though single readings can be large or run the other way; note: % is set by controls: 0 for no effect and ±100 for the full control effect; nearly all actives have a fitted effect of over 50% in size
#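 Fission yeast RE007 carrying one integrated HIV-1 vpr copy, seeded at OD 0.01 in PMG+AL medium with 23 nL pinned compound. Grown 24 h at 30 degrees; viability read by BacTiter-Glo luminescence after 5 min.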
# NS1 function inh = blocks influenza NS1 protein function | Potency, µM (doses to about 46.1 µM), for inactives: at the highest dose activity, positive = more growth | actives 0.4% (n = 270,000) | AID 2326; calls by dose curve; note: actives are rising curves; nearly all actives have a fitted effect of over 50% in size
#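 Growth recovery, yeast-based: influenza A NS1 expressed in S. cerevisiae causes slow growth, and suppressors are detected by OD600. The parent strain without NS1 is used as positive control.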
# An asterisk follows results filed as active; ? = inconclusive; / = no result shown; [ ] = another dose, or the depositor's remark. Unless noted, calls come from the whole dose curve; as a rule, active = well fitted curve in the direction sought with a large enough effect; inconclusive = small, poorly fitted or top-dose-only effect, or another doubt; inactive = no such curve, though single readings can be large; an effect the other way counts as inactive or inconclusive. Potency is the fitted concentration of half-maximal effect.
SMILES,TbPYK inhibitor,Giardia FBPA inh,Sm TGR block,LmPK inhibitor,RE007 growth inh,NS1 function inh
COc1ccc(CC(=O)NCc2ccc3c(c2)cc(C)n3C)cc1OC,4%,-2%,-3%,2%,19%,/
O=c1c(Br)c(N2CCCC2)cnn1-c1ccccc1,-4%,3%,1%,-1%,6%,1%
Cc1cccc(-c2c3c(=O)n(C)c(=O)n(C)c3cn2-c2ccccc2O)c1,4%,13µM*,-11%,0%,-6%,-102%
COC(=O)C1=C(c2ccccc2)c2ccccc2S(=O)(=O)N1CC(=O)Nc1cccc(C(C)=O)c1,5%,/,-1%,/,/,/
O=C1Nc2ccccc2C1Cc1ccc(OC(F)(F)F)cc1 (stereo not drawn),-7%,6%,-6%,3%,2%,13%
CN1CCN(C(=O)C2CCC(=O)N(Cc3cccc(C(F)(F)F)c3)C2)CC1 (stereo not drawn),9%,/,7.9µM*,-7%,?,12%
Cc1ccc(C(=O)CSc2nc(C)cc(=O)[nH]2)cc1,0%,/,1%,-4%,-2%,9%
CC(C)N1C(=O)C(O)(c2c[nH]c3ccccc23)c2ccccc21 (stereo not drawn),0%,/,-8%,/,/,/
O=C1C=CC2=C3c4cc(O)c(O)cc4CC3(O)COC2=C1O (stereo not drawn),?,11µM*,/,/,-15%,/
CCCOc1ccc(N2C(=O)CC(SCCN)C2=O)cc1 (stereo not drawn),-14%,-19%,35µM*,-22%,7.9µM*,-46%
Cc1cc(C(=O)N[C@H](c2ccccc2)[C@@]2(C)C[C@@H]2[C@@H](C)C(=O)Nc2ccc3ccccc3c2)no1,0%,-6%,-9%,-1%,12%,8%
O=C1COc2ccc(C(=O)COC(=O)c3ccc(Cl)cc3[N+](=O)[O-])cc2N1,5%,/,-15%,/,4%,/
O=C(CCS(=O)(=O)c1ccccc1)N(Cc1cccnc1)c1nc2ccc(F)cc2s1,4%,/,0.89µM*,/,/,/
O=C(CSc1nnc(SCc2ccccc2)s1)N/N=C/C=C\c1ccco1,-14%,-28%,32µM*,2%,3%,30%
COc1cc(C2C(=O)N(C3CCCCCC3)CC(=O)N2CCC2=CCCCC2)ccc1OC(C)C (stereo not drawn),-5%,/,7%,/,/,/
O=C(CSc1nnc(-c2cccnc2)n1Cc1ccco1)NCc1ccc2c(c1)OCO2,7%,-2%,45µM*,0%,-2%,-3%
COc1ccc(-c2cc(C(C)=O)c(C)n2CCC(=O)NCc2ccc(F)cc2)cc1,-1%[15.4 µM],/,0%,/,/,/
CC(=O)c1sc(C(=O)O)c(-c2ccco2)c1-c1ccco1,?,?,20µM*,14%,9%,7%
N#CC1(c2ccccc2)CCN(C2CC(=O)N(c3cccc(F)c3)C2=O)CC1 (stereo not drawn),1%,2%,45µM*,10%,?,-6%
COCCCNC(=O)c1sc2nc(C)c(C(=O)Nc3ccc(C)cc3C)c(-c3ccccc3Cl)c2c1N,-4%,/,5%,/,/,/
Cc1c2cc(O)c(=O)cc-2oc2cc(O)c(O)cc12,-27%,7.1µM*,?,?,?,3%
O=C(/C=C/c1ccco1)Nc1ccc2c(c1)OCCO2,-2%,-22%,20µM*,0%,-14%,/
CC1(C)Cc2[nH]c(=S)c(C#N)cc2CO1,?,-26%,32µM*,26%,12%,18%
COC(=O)C(CC(=O)c1ccc(Br)cc1)n1ccnc1 (stereo not drawn),/,?,0.28µM*,10µM*,/,-100%
Cc1ccc(C2C(C#N)=C(N)SC(N)=C2C#N)o1,/,?,22µM*,6%,/,-99%
SMILES,TbPYK inhibitor,Giardia FBPA inh,Sm TGR block,LmPK inhibitor,RE007 growth inh,NS1 function inh
Cc1ccc2c(c1)CCCN2C(=O)c1ccoc1C,-3%,-7%,50µM*,-2%,22%,-7%
CCOC(=O)c1c(NC(=O)CSc2nnc(-c3ccccc3)n2CC)sc(C(C)=O)c1C,?,1%,-15%,2%,15%,-3%
COc1cccc(N2CCN(C(=O)C3CCCN(S(=O)(=O)c4ccc(Br)s4)C3)CC2)c1 (stereo not drawn),-9%,/,-2%,/,/,/
Cc1ccc(C)n1-c1ccc(C(=O)NCc2ccncc2)cc1,0%,-1%,22µM*,4%,-9%,/
CN1CCN(C(=O)/C=C/c2ccc([N+](=O)[O-])o2)CC1,-4%,-16%,18µM*,-1%,/,-3%
CC(=O)c1ccc(NC(=O)CSc2nnc(-c3ccco3)c(-c3ccco3)n2)cc1,?,?,2.8µM*,7%,4%,-4%
CCC(=O)Nc1ccc(S(=O)(=O)NCc2ccc3c(c2)CCN3C(=O)c2ccc(C)cc2)cc1,2%,/,3%,/,/,/
O=c1ccc(-c2n[nH]c(=S)n2-c2ccc(F)c(Cl)c2)n[nH]1,?,?,6%,-18%,41%,/
Cc1cc(O)c(C(c2ccccc2)N2CCCCC2)c(=O)n1Cc1ccco1 (stereo not drawn),-2%,/,10µM*,/,/,/
COc1ccccc1C(c1c(O)cc(C)n(Cc2ccco2)c1=O)N1CCCCC1 (stereo not drawn),0%,/,7.1µM*,/,/,/
Cc1cccc(NC(=O)CSC2=Nc3ccccc3C3=NC(CCC(=O)NCc4ccco4)C(=O)N23)c1 (stereo not drawn),1%,/,-5%,/,/,/
Oc1c(C(c2ccccc2F)N2CCN(c3ccccc3F)CC2)sc2nc(-c3ccco3)nn12 (stereo not drawn),2%,/,-1%,/,/,/
Cc1ccc2nc(-c3cc(N)cc(N)c3)oc2c1,-1%,-13%,50µM*,?,-7%,10%
COC(=O)CSc1nc(SC)nc2c1sc1nc(-c3ccco3)c3c(c12)CC(C)(C)OC3,-2%,/,/,/,0%,/
O=C(c1ccc(Cl)cc1)C(CN1CCCCC1)c1ccccc1 (stereo not drawn),-9%,-4%,6.3µM*,1%,?,-89%
C(=C\c1ccco1)/c1nc2ccccc2[nH]1,-20%,-22%,3.2µM*,?,-26%,-4%
O=C(CN(Cc1ccco1)C(=O)c1ccccc1F)Nc1ccccc1C(F)(F)F,-2%,/,-20%,/,-6%,/
COC(=O)c1c(C(=O)OC)c(-c2ccc(OC)cc2)n2c1CS(=O)(=O)C2,-4%,1%,50µM*,14%,5%,-7%
CC(=O)c1ccc(S(=O)(=O)NCC(=O)N2CCN(C/C=C/c3ccccc3)CC2)cc1,4%,/,7.9µM*,/,21%,/
CCN(CC)S(=O)(=O)c1nnc(NC(=O)COc2ccc(Cl)cc2)s1,1%,/,-2%,/,/,/
